Structures are written as SMILES. Results filed as inconclusive are left out. Unmarked numbers belong to inactive results. Active and inactive are the calls of the source. Calls follow the shape of the dose curve; as a rule, active = well fitted curve in the direction sought with a large enough effect; inconclusive = small, poorly fitted or top-dose-only effect, or another doubt; inactive = no such curve, though single readings can be large; an effect the other way counts as inactive or inconclusive.

Rap guanine nucleotide exchange factor 3 (Homo sapiens), sequence (O95398 whole entry, looked up): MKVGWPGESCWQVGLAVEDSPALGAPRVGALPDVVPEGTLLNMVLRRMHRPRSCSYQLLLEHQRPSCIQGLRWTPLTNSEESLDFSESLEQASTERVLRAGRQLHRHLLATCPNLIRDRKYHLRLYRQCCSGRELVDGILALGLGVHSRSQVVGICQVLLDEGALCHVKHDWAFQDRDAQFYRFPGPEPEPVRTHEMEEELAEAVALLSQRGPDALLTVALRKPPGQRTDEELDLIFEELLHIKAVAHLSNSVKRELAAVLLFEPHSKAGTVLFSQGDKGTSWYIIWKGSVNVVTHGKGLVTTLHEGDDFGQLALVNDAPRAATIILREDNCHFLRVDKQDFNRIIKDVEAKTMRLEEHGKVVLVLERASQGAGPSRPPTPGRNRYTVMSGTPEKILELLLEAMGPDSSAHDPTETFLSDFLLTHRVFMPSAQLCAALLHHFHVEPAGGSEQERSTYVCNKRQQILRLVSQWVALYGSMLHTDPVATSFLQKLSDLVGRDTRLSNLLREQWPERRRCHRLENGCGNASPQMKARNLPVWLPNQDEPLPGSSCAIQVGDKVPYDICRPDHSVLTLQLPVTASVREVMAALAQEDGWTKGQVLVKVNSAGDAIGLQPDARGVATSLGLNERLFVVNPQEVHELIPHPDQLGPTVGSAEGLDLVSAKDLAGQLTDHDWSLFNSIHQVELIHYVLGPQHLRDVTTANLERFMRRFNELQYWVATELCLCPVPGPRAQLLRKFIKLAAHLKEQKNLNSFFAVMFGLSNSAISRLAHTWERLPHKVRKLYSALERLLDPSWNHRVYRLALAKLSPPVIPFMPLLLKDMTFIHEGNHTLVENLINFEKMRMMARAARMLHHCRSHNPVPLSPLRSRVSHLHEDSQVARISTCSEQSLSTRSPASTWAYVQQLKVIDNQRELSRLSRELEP
Rap guanine nucleotide exchange factor 4 (Homo sapiens), sequence (Q8WZA2 whole entry, looked up): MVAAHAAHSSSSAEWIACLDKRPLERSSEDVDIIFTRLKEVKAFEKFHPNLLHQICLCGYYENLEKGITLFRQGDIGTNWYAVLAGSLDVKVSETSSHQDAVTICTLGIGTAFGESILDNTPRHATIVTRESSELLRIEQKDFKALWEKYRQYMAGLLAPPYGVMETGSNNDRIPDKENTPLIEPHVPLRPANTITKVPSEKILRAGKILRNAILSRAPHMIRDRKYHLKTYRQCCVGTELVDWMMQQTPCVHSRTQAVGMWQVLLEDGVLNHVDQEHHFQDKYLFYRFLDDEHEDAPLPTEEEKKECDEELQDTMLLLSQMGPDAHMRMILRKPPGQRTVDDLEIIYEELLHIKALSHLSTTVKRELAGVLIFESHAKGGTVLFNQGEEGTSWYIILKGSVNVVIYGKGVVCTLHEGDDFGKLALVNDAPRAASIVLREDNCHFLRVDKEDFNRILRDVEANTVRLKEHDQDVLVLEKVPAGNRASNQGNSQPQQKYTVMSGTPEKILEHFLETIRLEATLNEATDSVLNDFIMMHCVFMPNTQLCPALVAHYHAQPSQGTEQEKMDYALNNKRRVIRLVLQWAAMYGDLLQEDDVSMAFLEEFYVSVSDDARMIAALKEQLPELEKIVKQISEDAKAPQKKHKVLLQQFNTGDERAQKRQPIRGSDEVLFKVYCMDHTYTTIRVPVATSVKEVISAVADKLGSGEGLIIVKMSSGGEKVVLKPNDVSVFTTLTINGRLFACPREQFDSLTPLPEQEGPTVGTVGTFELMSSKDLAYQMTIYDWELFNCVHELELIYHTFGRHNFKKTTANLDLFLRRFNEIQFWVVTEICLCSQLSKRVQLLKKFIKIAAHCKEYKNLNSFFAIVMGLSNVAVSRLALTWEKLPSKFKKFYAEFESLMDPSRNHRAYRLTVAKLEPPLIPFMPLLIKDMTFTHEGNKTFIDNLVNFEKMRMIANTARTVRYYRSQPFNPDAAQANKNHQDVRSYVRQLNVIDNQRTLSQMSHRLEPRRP

One assay concerns the target Rap guanine nucleotide exchange factor 4 (Homo sapiens) (UniProt Q8WZA2). As to the kind of experiment: Confirmatory qHTS for antagonist of cAMP-regulated guanine nucleotide exchange factor 4 (EPAC2) (AID 1645885). Also: nearly all actives have a fitted effect of over 25% in size. Also: potency is read from the fitted curve at half-maximal effect. As to activity change, negative = inhibition: % is scaled to controls: 0 for no effect and ±100 for the full control effect. To be noted: EPAC2 Rap1B-BODIPY-GDP exchange fluorescence, biochemical; series mostly up to 12.7 µM; activity change, negative = inhibition: at the top concentration. In general terms: In qHTS, concentration-response curves come from the screen itself.
Consider `Nc1ccc(CSc2ccc(Cl)cc2)c(Cl)c1`, for which the Potency was 21.3 µM (active).

For `COCCn1c(-c2ccc(OC)cc2)c(-c2ccc(OC)cc2)oc1=O`, the “activity change, negative = inhibition” value was 56.6% [at 114 µM].

Consider `O=C(NCc1ccc(OC(F)(F)F)cc1)c1cccc2c1C(=O)c1ccc(N3CCCC3)cc1S2(=O)=O`, for which the “activity change, negative = inhibition” value was -1.35%.

For `COc1ccc(/C=C/C(=O)c2cccs2)c(OC)c1`, the “activity change, negative = inhibition” value was -11.6% [at 114 µM].

As for `CC1CCN(c2ccc3c(c2)S(=O)(=O)c2cccc(C(=O)NC[C@@H]4CCCO4)c2C3=O)CC1`, the “activity change, negative = inhibition” value is -24% [at 114 µM].

For `Cn1cc(-c2cnc3c(NC=O)cc(-c4cccc(C(F)(F)F)c4)cn23)cn1`, the “activity change, negative = inhibition” value is 36.9% [at 114 µM].

On to `Oc1ccc(Cl)cc1CNc1cccc2cccnc12`, for which the “activity change, negative = inhibition” value was 28.3% [at 114 µM].

On to `Cc1cc2ccccn2c1C(=O)c1ccccc1Br`, for which the “activity change, negative = inhibition” value is 30.2% [at 114 µM].

As for `COc1ccc(O)c(C(c2c(C)[nH][nH]c2=O)c2c(C)[nH][nH]c2=O)c1`, the Potency is 75.7 µM (active).

As to `Cc1ccnc(NCc2cccc3ccccc23)c1`, the “activity change, negative = inhibition” value is 23.7% [at 114 µM].

Consider `COc1cccc(C2=NN(C(=O)c3ccco3)C(c3ccco3)C2)c1` (stereo unspecified), for which the “outcome” value was “inactive; activator; fitted 37.933 uM”.

`COC(=O)C(C)Sc1nc2ccsc2c(=O)n1Cc1ccccc1` (stereo unspecified): the Potency is 26.9 µM (active).

Regarding `OCc1ccc(-c2ccccc2)c(-c2ccccc2)c1`, the “outcome” value was “inactive; activator; fitted 37.933 uM”.

In the case of `CN1/C(=C\C=C2/C(=O)Oc3ccccc3C2=O)C(C)(C)c2ccccc21`, the “activity change, negative = inhibition” value was 33.5%.

Consider `Cc1c(CCC(=O)O)c(=O)oc2c(C)c3occ(-c4ccc(Br)cc4)c3cc12`, for which the “activity change, negative = inhibition” value was -37.1% [at 114 µM].

As for `S=C(Nc1ccc2nsnc2c1)NC1CCCCC1`, the “activity change, negative = inhibition” value was -27.9% [at 114 µM].

With `O=C(CC1Sc2ccccc2NC1=O)OCc1cc(=O)oc2cc(O)ccc12` (stereo unspecified), the “activity change, negative = inhibition” value was 23.7% [at 114 µM].

A further assay has as its target Rap guanine nucleotide exchange factor 3 (Homo sapiens) (UniProt O95398). As to the kind of experiment: Counterscreen qHTS for antagonist of cAMP-regulated guanine nucleotide exchange factor 3 (EPAC1) (AID 1645888).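 Also: fluorescence loss as bound BODIPY-GDP is released from Rap1B; % of control where 0% means no effect.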 The settings on record: Rap1B-BODIPY-GDP nucleotide exchange, fluorescence; series mostly up to 154 µM; activity change, negative = inhibition: at the top concentration. Summed up:
(§1)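 Rap1B–BODIPY-GDP (250 nM) with 50 uM GDP; compounds pin-transferred to 9.74 nM–152 uM final (activator) or from 7.32 nM upwards (inhibitor). Fluorescence Ex/Em 480/540 nm read at 5 and 30 min, then after adding cAMP or buffer, at room temperature.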
(A counterscreen serves to expose hits that act by an unwanted route or on another target.)
On to `CCc1ccccc1NC1c2ccccc2C(=O)N1Cc1ccco1` (stereo unspecified), for which the activity change, negative = inhibition is -4.2% [at 30.8 µM].

Take `Nc1ccc(CSc2ccc(Cl)cc2)c(Cl)c1`: the “activity change, negative = inhibition” value is 17.5%.

For the molecule `COCCn1c(-c2ccc(OC)cc2)c(-c2ccc(OC)cc2)oc1=O`, the “activity change, negative = inhibition” value is 5.41%.

With `CN(C)/C=C/c1onc(-c2c(Cl)cccc2Cl)c1C#N`, the “activity change, negative = inhibition” value is 14.3%.

As to `CCOC(=O)C1CN(S(=O)(=O)c2ccc(C)cc2)c2ccccc2O1` (stereo unspecified), the “activity change, negative = inhibition” value was 18.3%.

On to `CCC(=O)N(CCC(c1ccccc1)c1ccco1)Cc1cccs1` (stereo unspecified), for which the “activity change, negative = inhibition” value was -10.9%.

Take `CC1CCN(c2ccc3c(c2)S(=O)(=O)c2cccc(C(=O)NC[C@@H]4CCCO4)c2C3=O)CC1`: the “activity change, negative = inhibition” value was -5.04%.

As to `O=c1cc(Cl)c(-c2ccccc2)nn1Cc1ccc(Cl)cc1`, the “activity change, negative = inhibition” value was -3.18%.

In the case of `Cn1cc(-c2cnc3c(NC=O)cc(-c4cccc(C(F)(F)F)c4)cn23)cn1`, the “activity change, negative = inhibition” value was -21.7%.

As to `CN1c2ccsc2/C(=N/Nc2ccccc2)CS1(=O)=O`, the “activity change, negative = inhibition” value is -21%.

As for `Oc1ccc(Cl)cc1CNc1cccc2cccnc12`, the “activity change, negative = inhibition” value is 11.2%.

Take `COc1ccc(-c2nc3ccccc3nc2-c2ccccc2)cc1OC`: the “activity change, negative = inhibition” value is 3.09%.

In the case of `Cc1cc2ccccn2c1C(=O)c1ccccc1Br`, the “activity change, negative = inhibition” value is 35.8%.

`O=C1OC(c2ccccc2)(c2ccc(O)cc2)c2ccccc21` (stereo unspecified): the activity change, negative = inhibition is -9.22% [at 30.8 µM].

Take `COc1ccc(O)c(C(c2c(C)[nH][nH]c2=O)c2c(C)[nH][nH]c2=O)c1`: the “activity change, negative = inhibition” value was 33.4%.

With `Oc1ccc(/C(Cc2ccccn2)=N\Nc2ccccc2)c(O)c1`, the “activity change, negative = inhibition” value is 17%.

For the molecule `Cc1ccnc(NCc2cccc3ccccc23)c1`, the “activity change, negative = inhibition” value was 7.8%.

Regarding `COc1cccc(C2=NN(C(=O)c3ccco3)C(c3ccco3)C2)c1` (stereo unspecified), the “activity change, negative = inhibition” value is 16.9%.

Consider `Clc1ccc(C2Nc3cccc4cccc(c34)N2)c(Cl)c1`, for which the “activity change, negative = inhibition” value is 21%.

Regarding `OC[C@@H]1[C@@H](c2ccccc2)C(c2ccccc2)=NN1c1ccccc1`, the “activity change, negative = inhibition” value is 5.51%.

Regarding `COC(=O)C(C)Sc1nc2ccsc2c(=O)n1Cc1ccccc1` (stereo unspecified), the “activity change, negative = inhibition” value is -15.9%.

In the case of `OCc1ccc(-c2ccccc2)c(-c2ccccc2)c1`, the “activity change, negative = inhibition” value was -10.5%.

Consider `CCOC(=O)c1c(-c2ccccc2)oc2ccc(O)cc12`, for which the “activity change, negative = inhibition” value is 0.972%.

Take `COc1cc(C)nc(N2CCCC(C(=O)Nc3cc(Cl)ccc3OC)C2)n1` (stereo unspecified): the “activity change, negative = inhibition” value was 10.3%.

On to `O=C(COc1ccc(Cl)cc1Cl)NNC(=S)NCc1ccco1`, for which the “activity change, negative = inhibition” value is -4.61%.

Turning to `Oc1ccccc1Cc1c(O)ccc2ccccc12`, the “activity change, negative = inhibition” value was -9.9%.

For the molecule `COc1ccc(-c2n[nH]c(C)c2-c2ccccc2OC)c(O)c1`, the “activity change, negative = inhibition” value is -11.5%.

Consider `Cc1c(CCC(=O)O)c(=O)oc2c(C)c3occ(-c4ccc(Br)cc4)c3cc12`, for which the “activity change, negative = inhibition” value was -5.48%.

Take `S=C(Nc1ccc2nsnc2c1)NC1CCCCC1`: the “activity change, negative = inhibition” value is 25.9%.

Consider `COc1cc(C2CC(=O)Oc3cc(C)c(Cl)c(C)c32)cc(OC)c1OC` (stereo unspecified), for which the activity change, negative = inhibition is -10.7% [at 30.8 µM].

For another assay the target is unchanged. As to the kind of experiment: Counterscreen qHTS for agonist of cAMP-regulated guanine nucleotide exchange factor 3 (EPAC1) (AID 1645889). Also: nearly all actives have a fitted effect of over 40% in size. Also: potency is read from the fitted curve at half-maximal effect. As to activation: % of control where 0% means no effect. To be noted: EPAC1 Rap1B-BODIPY-GDP exchange, fluorescence; series mostly up to 154 µM; activation: at the top concentration. Summed up: as §1
As for `COc1ccc(/C=N/n2cnc3c([nH]c4ccc(F)cc43)c2=O)cc1CN1CCCC1`, the “activation” value was 6.8%.

For the molecule `CN(C)/C=C/c1onc(-c2c(Cl)cccc2Cl)c1C#N`, the “activation” value was 28.4%.

In the case of `O=C(NCCC1CCCCN1S(=O)(=O)c1ccc(Cl)cc1)C(=O)NCc1ccco1` (stereo unspecified), the Potency was 89.1 µM (active).

As to `O=C(NCc1ccc(OC(F)(F)F)cc1)c1cccc2c1C(=O)c1ccc(N3CCCC3)cc1S2(=O)=O`, the activation was 20% [at 30.8 µM].

Turning to `CCOC(=O)c1sc(NC(=O)CN2C(=O)NC3(CC(C)CC(C)(C)C3)C2=O)cc1C` (stereo unspecified), the Potency was 89.1 µM (active).

Consider `COc1ccc(C(NCC(=O)NC(C)c2ccc(Cl)cc2)c2ccccc2)cc1` (stereo unspecified), for which the “activation” value is 13.2%.

Regarding `COc1ccc(C(=O)Nc2ccccc2C(=O)O)cc1NC(=O)C(c1ccccc1)c1ccccc1`, the Potency was 112 µM (active).

For `Cc1cc2ccccn2c1C(=O)c1ccccc1Br`, the Potency is 25.1 µM (active).

As to `Cc1ccnc(NCc2cccc3ccccc23)c1`, the “activation” value was 17.5%.

As to `COc1cccc(C2=NN(C(=O)c3ccco3)C(c3ccco3)C2)c1` (stereo unspecified), the “activation” value was 31.3%.

As to `COc1ccc(-c2n[nH]c(C)c2-c2ccccc2OC)c(O)c1`, the “activation” value is 20.2%.

For `Cc1c(CCC(=O)O)c(=O)oc2c(C)c3occ(-c4ccc(Br)cc4)c3cc12`, the “activation” value was 5.64%.

Regarding `COc1cc(C2CC(=O)Oc3cc(C)c(Cl)c(C)c32)cc(OC)c1OC` (stereo unspecified), the activation was 28.3% [at 30.8 µM].

On to `O=C(CC1Sc2ccccc2NC1=O)OCc1cc(=O)oc2cc(O)ccc12` (stereo unspecified), for which the “activation” value was 14.1%.

For the origin of these results see PubChem BioAssay (NCATS).
